Shown are actives, neighbours in structure and some others; about 1.6% of the full set was active somewhere.
Efflux pump mplx: inhibitors of Candida efflux pumps in yeast, primary screen, S. cerevisiae, Nile Red, multiplex | S. cerevisiae Candida pump triplex | inhibition, % at 10 µM | hit rate 0.44% among 330,000 | AID 485275, 2010;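 active = plate passing quality check with inhibition over a set limit, or well fluorescence over plate mean plus 4 SD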;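 note: Nile Red retained in pooled yeast measured as flow cytometry median fluorescence; higher means more Nile Red kept so more efflux inhibition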
ATG4B inh: ATG4B protease inhibitors, primary screen, biochemical, fluorescence, uHTS. hit rate 0.51% among 340,000. inhibition, % at 8.33 µM. ATG4B cleavage of LC3-PLA2, NBD-HPC fluorescence, 1 h; in the data active = inhibition above about 40%
CR mimetic SO: reduction of superoxide in aged yeast, primary screen, HTS; S. cerevisiae aged cells, superoxide DHE fluorescence; active compounds read low; AID 2690, 2010; superoxide response (% of plate mean), % at 10 µM; hit rate 0.18% among 330,000;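 active = superoxide response under a set limit, about three screen SD below normal, cut at about 65% in these data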;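 note: yeast aged for seven days with compound at 30 °C before DHE staining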
GRK2 inh: compounds blocking aptamer binding on GRK2 – biochemical, human GRK2, bead flow cytometry, HTS, primary screen; Beta-adrenergic receptor kinase 1 (Homo sapiens), P25098; FAM-aptamer displacement from GRK2; inhibition of aptamer binding, % at 10 µM; hit rate 0.59% among 330,000; AID 488847, 2010;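 active = inhibition of aptamer binding above 40%, roughly 3 SD of noise, on plates passing a quality check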;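 note: median bead fluorescence of bound FAM aptamer so fluorescent compounds give negative values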
ATG4B conf: ATG4B protease inhibitors, retest, confirmation, biochemical, fluorescence, single concentration; shares compounds with ATG4B inh; ATG4B protease fluorescent substrate cleavage assay; inhibition, % at 8.33 µM; hit rate 92% among 320; in the data active = inhibition above about 39%
PLA2 ctr: PLA2 enzyme inhibition, counter-screen for ATG4B inhibitor project, biochemical, single concentration, uHTS hits; purified PLA2, NBD-C6-HPC fluorescence, 45 min; hit rate 66% among 1,600; inhibition, % at 8.33 µM; shares compounds with ATG4B inh; AID 588402, 2011; in the data active = inhibition above about 50%
Target sequence (P04054 whole entry, looked up): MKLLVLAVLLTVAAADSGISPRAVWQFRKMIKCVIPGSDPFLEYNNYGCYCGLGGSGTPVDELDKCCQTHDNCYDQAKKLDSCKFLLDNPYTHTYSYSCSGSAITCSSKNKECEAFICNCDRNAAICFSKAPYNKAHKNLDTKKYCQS
Each line names hits and unclear results; the compound was inactive in the other large screens (follow-up assays come after a bar, where shown).

CC(=O)c1ccc(C(=O)N2CCCC(Nc3ccc(C(C)C)cc3)C2)s1 (configuration not stated)	ATG4B inh 49 | PLA2 ctr 56
COc1ccc(S(=O)(=O)CCC(=O)Nc2c(C)cccc2C)cc1	none
COc1ccc2c(c1OC)C(=O)N1c3ccccc3C(=O)N(c3ccc(F)cc3)C21 (configuration not stated)	none
CC(C)COC(=O)c1ccc(N2C(=O)c3ccccc3C2=O)cc1	ATG4B inh 45 | ATG4B conf 67 | PLA2 ctr inactive
Cc1ccc(CNC(=O)CCS(=O)(=O)c2ccc(Br)cc2)cc1	none (no result: Efflux pump mplx, CR mimetic SO, GRK2 inh)
CCCCOc1ccc(-c2c(C#N)c(N)nc(SCC(N)=O)c2C#N)cc1	ATG4B inh 53 | PLA2 ctr 58
Cc1oc(-c2ccccc2Cl)nc1CS(=O)CC(=O)NCc1ccccc1Cl (configuration not stated)	ATG4B inh 46 | ATG4B conf 60 | PLA2 ctr inactive
O=C1C(=O)N(C/C=C/c2ccccc2)c2ccccc21	ATG4B inh 49 | PLA2 ctr 54
C1=C(CCNc2ncnc3c2[nH]c2ccccc23)CCCC1	ATG4B inh 49 | PLA2 ctr 64
CCOc1cc2[nH]c(=S)n(C3CCN(Cc4ccccc4)CC3)c(=O)c2cc1OCC	none
O=C(N/N=C1\CC(c2ccccc2)Oc2ccccc21)c1ccc(O)cc1 (configuration not stated)	ATG4B inh 43 | PLA2 ctr 55
O=C(CSc1ccc(Cl)cc1)Nc1ccccc1Oc1ccccc1	ATG4B inh 40 | PLA2 ctr inactive
CCOc1ccc(CCNC(=O)c2cccc(S(=O)(=O)N3CCN(C(C)=O)CC3)c2)cc1OCC	none
CN(C)/N=C/c1ccc(P(c2ccc(/C=N/N(C)C)o2)c2ccc(/C=N/N(C)C)o2)o1	none
Cc1sc2nc(C(C)C)nc(SCC(=O)N3CCN(C(=O)c4ccco4)CC3)c2c1C	ATG4B inh 47 | PLA2 ctr 57
COc1cccc(CC(=O)NC2CCSc3ccccc32)c1 (configuration not stated)	none
c1cncc(CNc2nc(-c3cccnc3)nc3ccccc23)c1	none
COC(=O)c1ccc(/C=C2\CCn3c2nc2cc(C(=O)O)ccc2c3=O)cc1	none
O=C1NN(c2ccccc2)C(=O)/C1=C/c1ccc(-c2ccc(Cl)c(C(=O)O)c2)o1	none (no result: Efflux pump mplx, CR mimetic SO, GRK2 inh)
FC(F)Oc1ccc(NC(=S)NC2CCSc3ccccc32)cc1 (configuration not stated)	ATG4B inh 59 | PLA2 ctr 57
Cc1noc(C)c1COc1ccccc1C(=O)N1CCN(S(=O)(=O)c2ccccc2F)CC1	none
O=C(CCCn1nnnc1CN1CCOCC1)N1CCC(c2ccc(F)cc2)C1 (configuration not stated)	none
O=C(Nc1nc(-c2cccs2)c(-c2cccs2)s1)C1CCCC1	ATG4B inh 50 (no result: Efflux pump mplx, CR mimetic SO, GRK2 inh) | PLA2 ctr 60
CC(C)(C)c1ccc(C(=O)NCCC(=O)N2CCC3(CC2)NCCc2[nH]cnc23)cc1	none
Cc1ccc(-n2c(C)cc(C(=O)COC(=O)c3ccc[nH]c3=O)c2C)cc1C	ATG4B inh 45 | PLA2 ctr inactive
CC1CN(C(=O)Nc2cccc(Cl)c2)C2(CCCCCC2)O1 (configuration not stated)	none
CCC(Sc1nc(N)c(NC(=O)c2ccc(OC)cc2)c(=O)[nH]1)C(=O)O (configuration not stated)	none
Cc1cccc(OCC(=O)Nc2cc(S(=O)(=O)N3CCOCC3)ccc2N2CCCC2)c1C	none
CCc1ccc2oc(-c3ccc(OC)cc3)cc(=Nc3cccc(C(=O)O)c3)c2c1	ATG4B inh 81 | PLA2 ctr 80
COc1ccc(-c2csc(NC(=O)c3ccccc3NS(=O)(=O)c3ccc(F)c(F)c3)n2)cc1	ATG4B inh 69 | PLA2 ctr 80
O=C1C(SCCO)=C(SCCO)C(=O)c2ccccc21	ATG4B inh 44 | ATG4B conf 72 | PLA2 ctr inactive
Cc1nc(NC(=O)c2ccccc2)sc1-c1csc(NCc2ccccc2)n1	ATG4B inh 45 | PLA2 ctr 66
COc1ccc(N/C(=C2\CCCC2=O)C2CCCCC2)cc1	ATG4B inh 56 | PLA2 ctr 60
Cc1cc(C)c(C)c(S(=O)(=O)N2C(=S)NC(=O)C2C(C)C)c1C (configuration not stated)	none
NC(=O)CC(NC(=O)c1cccc(Br)c1)c1ccc(N2CCN(c3ccccn3)CC2)c([N+](=O)[O-])c1 (configuration not stated)	none
COc1ccc(-n2nc3c(N4CCC(C(=O)N5CCCCCC5)CC4)nnc(C)c3c2C)cc1	ATG4B inh 75 | PLA2 ctr 79

Source: PubChem
